Hit rate of the full screen: of about 1,700 compounds, about 20 (1%) were called active. The sample as a whole holds a higher share of actives than the screen did. Unmarked numbers belong to inactive results.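 How the source made its calls: active means inhibition above the screen-wide mean plus twice its standard deviation (cut at about 32% in these data); inactive means the rest.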
Tested on: Candida albicans drug resistance protein 1 (Cdr1) expressed in S. cerevisiae
Experiment: Cdr1 pump blockade via Nile Red efflux – S. cerevisiae AD/CaCDR1, flow cytometry, cherry pick 1, singleplex, confirmation (AID 588522)
Settings: at 10 µM, stronger effect = higher value

SMILES	inhibition
Cc1cc(C)cc(NC(=O)C(OC(=O)c2ccc(O)cc2)c2ccccc2)c1 (stereo not given)	-0.12%
NNC(=O)COc1ccc(C2SCCS2)cc1	-0.06%
COc1ccc(-c2sc3ccccc3c2-c2ccc(OCCN3CCOCC3)cc2)cc1	-0.26%
COc1ccc(NC(=S)N2CCc3cc(OC)c(OC)cc3C2)cc1	0.16%
CC(C)C(=O)N1CCC2(CC1)Oc1ccc(F)cc1C(=O)C21CC(c2ccccc2)=NO1 (stereo not given)	0.01%
COc1ccc(C(=O)C2CCCN(Cc3cccn3-c3ccccn3)C2)c(C)c1 (stereo not given)	0.01%
Cc1nn(C)cc1C(=O)Nc1ccccc1Br	-0.09%
Cc1nn(C)cc1N1C(=O)c2cccc3c(N)ccc(c23)C1=O	-0.53%
CSCCC(NS(=O)(=O)c1ccc(C)cc1)C(=O)N1CCCC1 (stereo not given)	-0.1%
CSCCC(NC(=O)COc1ccccc1)C(=O)OCCOc1ccc(Br)cc1 (stereo not given)	-0.03%
CCCCCCCCCCCCCCCC(=O)OC/C=C(C)/C=C/C=C(C)/C=C/C1=C(C)CCCC1(C)C	0.11%
COc1ccc(/C=C(\C#N)c2c[nH]c3ccccc23)cc1	-0.2%
CCCc1nc(N2CCN(C)CC2)c2sc(=S)n(-c3ccccc3)c2n1	0.07%
CCCCOc1ccc(C(=O)NCC(=O)OCC(=O)c2c(N)n(C)c(=O)n(C)c2=O)cc1	106% (active)
Cc1nc2c(C(=O)NCc3ccc4c(c3)OCO4)c[nH]n2c(=O)c1Cc1ccccc1F	-0.08%
CC12CCC(C(=O)N(c3cccc(Cl)c3)C1=O)C2(C)C (stereo not given)	0.11%
Cc1cc(/C=N/NC(=O)CC2(C)OCCO2)c(C)n1-c1ccc(Cl)c(Cl)c1	0.13%
Cc1oc2cc3oc(=O)ccc3cc2c1C	-0.1%
Cc1ccc(OCc2cc(C(=O)N(C)CCc3ccccc3)no2)cc1C	-0.15%
COc1ccc(C(=O)NC2CC(C)(C)Cc3c2cnn3-c2ccccc2)c(OC)c1 (stereo not given)	-0.08%
CN1CCN(S(=O)(=O)c2ccc(NC(=S)NC(=O)C3CC3)cc2)CC1	-0.08%
Cc1ccc(Cn2c(C)nc3c(c2=O)c2nc4ccccc4nc2n3Cc2ccco2)cc1	0.09%
COc1ccc(C(=O)NC(=S)Nc2ccc(N3CCCC3)cc2)cc1OC	-0.15%
COc1ccc2sc(-c3ccccc3OC)c(-c3ccc(OCCN4CCCC4)cc3)c2c1	4.57%
CC(/C=N/NC(=O)c1cc(-c2ccc3ccccc3c2)n[nH]1)=C\c1ccco1	-0.15%

SMILES	inhibition
COc1ccccc1/C=C/C=N/n1c(-c2ccc(Cl)cc2Cl)n[nH]c1=S	0.09%
O=C1NC(=O)C2C1C(c1ccc([N+](=O)[O-])cc1)=NN2Cc1ccccc1 (stereo not given)	0.24%
CCn1c(/C=C/c2ccc([N+](=O)[O-])o2)nc2ccccc2c1=O	0.83%
COc1cccc(-c2sc3ccc(OC)cc3c2-c2ccc(OCCN3CCCCC3)cc2)c1	45.4% (active)
CCNc1c(NS(=O)(=O)c2ccc(C3CCCCC3)cc2)c(=O)oc2ccccc12	-0.2%
O=C(Cc1ccc(Br)cc1)N1CCN(c2ccccn2)CC1	-0.06%
CC[n+]1cc(C)ccc1/C=C/c1ccc(N(C)C)cc1	4.74%
CCOc1ccccc1/C=c1\sc2nc(-c3ccco3)nn2c1=O	0.21%
O=S(=O)(c1ccccc1)N1CCc2ccccc21	0.54%
CCNC(=O)c1c(O)c2cccc3c2n(c1=O)CC3	-0.08%
COc1ccc2[nH]c3c(C)c4cc[n+](C)cc4c(C)c3c2c1	0.08%
O=C(CNC(=O)c1ccc(-c2ccccc2)cc1)OCc1ccc(Cl)cc1	0.15%
Cc1c(CCOC(=O)CC23CC4CC(CC(C)(C4)C2)C3)sc[n+]1Cc1ccc([N+](=O)[O-])cc1	0.01%
CCOC(=O)c1c(NC(=S)NC(=O)c2ccco2)sc2c1CCCC2	-0.31%
COc1cccc(NC(=O)CN(C)C(=O)/C=C/c2cc(OC)ccc2OC)c1	-0.15%
O=C(NCc1ccccc1)C(=O)NCC1OCCN1S(=O)(=O)c1ccc(Br)cc1 (stereo not given)	-0.27%
CCCCCC(=O)Nc1ccc(C(=O)N/N=C/c2ccc([N+](=O)[O-])cc2)cc1	0.01%
O=C(/C=C/c1c(Cl)cccc1Cl)NCc1ccccc1	-0.01%
C=CCC[C@@H](Cc1ccc(F)cc1)C(=O)OC[C@H](Cc1c[nH]c2ccccc12)NC(=O)[C@@H](CC=C)CC(=O)N(CCO)Cc1ccccc1	0.17%
CN(C)S(=O)(=O)c1cc(C(=O)Nc2ccn(C)n2)c(Cl)cc1Cl	-0.51%
O=C(CCCCCn1c(=O)[nH]c2ccccc2c1=O)NCCc1c[nH]c2ccccc12	-0.02%
Cc1cccc(NC(=O)COc2ccccc2C)n1	-0.06%
C[n+]1ccc(/C=C/c2c[nH]c3ccccc23)cc1	3.85%
CN=C(c1ccccc1)c1c(C)cccc1C	0.01%
CC1CCc2c(sc(NC(=O)c3ccc(Cn4cc(Br)cn4)o3)c2C(N)=O)C1 (stereo not given)	-0.03%

— PubChem BioAssay AID588522 (NMMLSC, 2011)
